Source: PubChem BioAssay (NCI)
About 79,000 compounds went through this panel and 15% of them were active in at least one assay; those are over-represented in the sample as a whole. Rule as the data show it: active = growth inhibition above about 70%; inactive = the rest. Where a SMILES comes first, the peptide text is derived from it. The star is where a group is joined. Bz = O=C(c1ccccc1)*; Bn = c1ccc(C*)cc1; βAla = NCCC(=O)O

How the values were obtained:
[1] = NCI Yeast Anticancer Drug Screen. Data for the rad50 strain (AID 155);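 also: 0% = growth of vehicle-only cultures of the same strain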; conditions: S. cerevisiae rad50 strain growth inhibition; at 50.0 µM; stronger effect = higher value
Outline: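 Readout: growth inhibition relative to vehicle-treated cultures. Compound exposure was carried out in a genetically defined yeast strain deficient in DNA damage repair.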

[2] = NCI Yeast Anticancer Drug Screen. Data for the mec2-1 strain (AID 157); conditions: S. cerevisiae mec2-1 strain, at 50.0 µM, stronger effect = higher value
Outline: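 mec2-1 yeast strain, carrying an alteration in DNA damage repair or cell cycle control, was exposed to compounds; growth inhibition was measured relative to vehicle-treated controls.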

[3] = NCI Yeast Anticancer Drug Screen. Data for the sgs1 mgt1 strain (AID 161);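 also: 0% = growth of cultures given vehicle only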; conditions: S. cerevisiae sgs1 mgt1 strain, at 50.0 µM, stronger effect = higher value
Outline: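 Yeast cells carrying a defined DNA-repair defect were exposed to test compounds. Growth inhibition was measured relative to vehicle-treated controls.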

[4] = NCI Yeast Anticancer Drug Screen. Data for the cln2 rad14 strain (AID 165);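 also: 0% = growth equal to vehicle treated cultures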; conditions: S. cerevisiae cln2 rad14 strain, at 50.0 µM, stronger effect = higher value
Outline: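 Yeast carrying cln2 and rad14 alterations (cell cycle control and DNA damage repair) were exposed to compounds. Growth inhibition was measured against vehicle-treated controls.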

[5] = NCI Yeast Anticancer Drug Screen. Data for the bub3 strain (AID 167); conditions: S. cerevisiae bub3 mutant strain, at 50.0 µM, stronger effect = higher value
Outline: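 Readout: yeast growth inhibition, expressed relative to vehicle-only wells. The test organism is a mutant strain from a panel with lesions in DNA repair or checkpoint genes.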

[6] = NCI Yeast Anticancer Drug Screen. Data for the mlh1 rad18 strain (AID 175); conditions: S. cerevisiae mlh1 rad18 strain growth inhibition; at 50.0 µM; stronger effect = higher value
Outline: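 Growth inhibition of the yeast strain was measured after compound exposure and expressed relative to vehicle-treated controls. The strain carries defined defects in DNA damage repair.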

Measured: growth inhibition

COC(=O)c1nc(N)nc(C(=O)OC)c1C(=O)c1ccc([N+](=O)[O-])cc1
inactive: [1] -20.9% | [2] -23.6% | [3] -37% | [4] -22% | [5] -44.8% | [6] -41%

CC(=O)CCc1ccc(OC(=O)C(Cl)Cl)cc1
inactive: [1] 27% | [2] 12.1% | [3] 18.7% | [4] 13.8% | [5] 13.9% | [6] 29.6%

CC12CCC(C(Br)C1=O)C2(C)CBr (stereo not given)
inactive: [1] -9.8% | [2] 5.75% | [3] 20.4% | [4] 23.8% | [5] 9% | [6] -0.7%

Cc1ccc(S(=O)(=O)Nc2ccc([N+](=O)[O-])cc2[N+](=O)[O-])cc1
inactive: [1] 17.5% | [2] 15.3% | [3] -1.65% | [4] 9.85% | [5] 1.15% | [6] 17.8%

O=c1cc(-c2ccccc2)nc(Sc2ccc([N+](=O)[O-])cc2[N+](=O)[O-])[nH]1
inactive: [1] 1.1% | [2] 0.2% | [3] -11.4% | [4] 2.7% | [5] 2.65% | [6] 8.25%

CCCCCCCCCCCCC#N
inactive: [1] -20.8% | [2] -16.1% | [3] -1.15% | [4] -32.9% | [5] -5.2% | [6] 7.85%

CCCCOC(=O)NC(=O)c1cc2cc(Br)cc(Br)c2oc1=O
inactive: [1] -2% | [2] 25.8% | [3] 0.3% | [4] -7.05% | [5] -1.2% | [6] -17.2%

O=C(CCCCCCCC(=O)OC(CCC1CCCO1)CCC1CCCO1)OC(CCC1CCCO1)CCC1CCCO1 (stereo not given)
inactive: [1] 6.1% | [2] -18.6% | [3] -4.5% | [4] -9.75% | [5] -6.5% | [6] 7.05%

C1=CC2CCC1C1CSCC21 (stereo not given)
inactive: [1] -3.15% | [2] -11.6% | [3] -8.95% | [4] -33.8% | [5] -3.45% | [6] -12.7%

CC1=CC(=O)C(O)C2(C)C(CCC3(C)OCCO3)C=C(O[Si](C)(C)C(C)(C)C)CC12 (stereo not given)
inactive: [1] 21.6% | [2] -2.5% | [3] 1.2% | [4] 18.4% | [5] 5.15% | [6] 7%

O=C1OC(C(Cl)(Cl)Cl)Nc2ccccc21 (stereo not given)
inactive: [1] 13.8% | [2] -19.8% | [3] 9.35% | [4] 15.6% | [5] 19.4% | [6] 12.9%

O=C1NC(c2ccco2)N2C(=O)NC(c3ccco3)N12 (stereo not given)
inactive: [1] 15.2% | [2] 21.5% | [3] 24.5% | [4] 12.6% | [5] 18.6% | [6] 16.7%

CC(C)C(NC(=O)C1CSC(C)(C)N1C=O)C(=O)O (stereo not given)
inactive: [1] -1.6% | [2] -0.1% | [3] -3.3% | [4] -8.35% | [5] 6.55% | [6] 2.25%

Cc1ccc(S(=O)(=O)N2CCSCCSCCSCCN(S(=O)(=O)c3ccc(C)cc3)CC2)cc1
inactive: [1] 7.05% | [2] -0.8% | [3] 4.25% | [4] 15.6% | [5] -4.1% | [6] 23.1%

CCn1cc(C(=O)CCP(=O)(OC)OC)c2ccccc21
inactive: [1] 7.5% | [2] -22.2% | [3] 3.6% | [4] -12.8% | [5] 5.15% | [6] -0.25%

Cc1cc(Br)c(NC(=O)c2csnn2)c(Br)c1
inactive: [1] -31% | [2] -13.6% | [3] -13.6% | [4] -26.8% | [5] 2.65% | [6] -11.4%

COC(=O)Nc1cccc(OC(=O)NC2CCCCC2)c1
inactive: [1] 12.1% | [2] 32.7% | [3] 15.1% | [4] 4.25% | [5] 33.8% | [6] 16.4%

NC(=O)n1ncc(Cl)c(Cl)c1=O
inactive: [1] -7.25% | [2] -1.5% | [3] 2.1% | [4] 4.3% | [5] -1.8% | [6] 7.35%

O=C(/C=C\c1ccc(/C=C\C(=O)c2ccccc2O)cc1)c1ccccc1O
inactive: [1] 8.5% | [2] -13.3% | [3] -8.75% | [4] -3.75% | [5] 22.2% | [6] -23.3%

O=C(/C=C/c1ccc(O)c(O)c1)OC1CC(O)(C(=O)O)CC(O)C1O (stereo not given)
inactive: [1] 4.75% | [2] 5.9% | [3] 7.85% | [4] 11.4% | [5] -2.75% | [6] 17.7%

Nc1ccc(Sc2nnc(N)s2)cc1
inactive: [1] -26% | [2] -16.6% | [3] -53.1% | [4] 6.8% | [5] -31.4% | [6] -47.5%

O=C(CCC(O)(C(=O)c1ccccc1)c1ccccc1)c1ccccc1 (stereo not given)
inactive: [1] 9.25% | [2] 9.5% | [3] -0.1% | [4] 6.35% | [5] 0.4% | [6] 26.4%

Cc1ccc(C(C)C)cc1NC(=O)NCCCl
inactive: [1] -9.8% | [2] 10.6% | [3] 2.8% | [4] -33.3% | [5] -9.6% | [6] -6.4%

CCCn1cnc2c(NN=O)ncnc21
inactive: [1] -42% | [2] -13.2% | [3] -51.6% | [4] -23.2% | [5] -9.35% | [6] -45.5%

Brc1nc(-[n+]2ccccc2)[n-]c1Br
inactive: [1] -0.75% | [2] 3.75% | [3] -13.9% | [4] -60.5% | [5] 1.5% | [6] 1.4%

CCCCOC(=O)C(C)OC(=O)Nc1ccccc1 (stereo not given)
inactive: [1] 5.85% | [2] 23.4% | [3] 16.1% | [4] -52.6% | [5] 18.6% | [6] 12%

O=P(O)(O)CCC(O)CO (stereo not given)
inactive: [1] -12.5% | [2] 10.3% | [3] -11.6% | [4] -78.2% | [5] 4.6% | [6] -17.5%

Cc1ccc(F)c([N+](=O)[O-])c1
inactive: [1] -3.55% | [2] 7.1% | [3] -10.5% | [4] 0% | [5] -9.65% | [6] -6.5%

C[S+](C)CC(=O)c1ccccc1O
inactive: [1] -2.55% | [2] -9.7% | [3] 2.2% | [4] -62.4% | [5] 3.4% | [6] -0.6%

CC(C)(C)C1CCC(C2CC(C(C)(C)C)CCC2=O)CC1 (stereo not given)
inactive: [1] 2.75% | [2] -8% | [3] 1.65% | [4] 5.15% | [5] 5.7% | [6] 27.8%

COC(=O)CCC(NC(=S)N/N=C(\C)c1cccs1)C(=O)OC (stereo not given)
inactive: [1] 14.1% | [2] -10.3% | [3] 17.3% | [4] 0.45% | [5] 7.4% | [6] -0.25%

CN(C)c1nc2nccnc2c(=O)[nH]1
inactive: [1] 11.4% | [2] -1.75% | [3] -11.2% | [4] -52.5% | [5] 6.45% | [6] -14.3%

NC(=O)NOCC(N)C(=O)O (stereo not given)
inactive: [1] -7.2% | [2] 1.8% | [3] 1.15% | [4] -41.3% | [5] 5.35% | [6] -2.9%

ClC1=Cc2cccc3cccc1c23
inactive: [1] 1.55% | [2] 6.15% | [3] 0.2% | [4] 2.5% | [5] 12.4% | [6] 3.8%

C[Si](C)(CCCNCCN)O[Si](C)(C)CCCNCCN
inactive: [1] -7.3% | [2] -24.1% | [3] 5.65% | [4] -2.1% | [5] 9.2% | [6] 9.95%

CCN(CC)CCCC(C)Nc1nncc2ccccc12 (stereo not given)
inactive: [1] -19.2% | [2] -2.1% | [3] 2.55% | [4] -17.3% | [5] -1.3% | [6] -8.95%

CC1=C(C(=O)CC(=O)C(=O)Nc2ccc(C)cc2)Sc2ccccc2N1
inactive: [1] -7.35% | [2] 21.1% | [3] -16.4% | [4] 21.9% | [5] -9.1% | [6] -8.25%

Cc1cc(-c2ccc(NC(=O)c3cccc([N+](=O)[O-])c3)c(C)c2)ccc1NC(=O)c1cccc([N+](=O)[O-])c1
inactive: [1] -19.2% | [2] -26.7% | [3] 0.25% | [4] 15.3% | [5] 0.7% | [6] -14.3%

c1ccc(C23CCCCC2O3)cc1 (stereo not given)
inactive: [1] 0.75% | [2] 2.95% | [3] 6.55% | [4] 5.95% | [5] 12.4% | [6] 4.85%

COC(=O)C(CSCc1ccccc1)NC(=O)C(CSCc1ccccc1)NC(=O)CCNC(=O)c1ccccc1 (stereo not given) ({Bz-βAla}-Cys(Bn)-Cys(Bn)-OMe; configuration not given here)
inactive: [1] 13.9% | [2] -5.05% | [3] 2.1% | [4] 30.1% | [5] -0.9% | [6] 9.05%
